Laboratory results reported in PubChem BioAssay (EPA / NIEHS).
Where “and” joins values, the source holds several entries; their conditions need not be identical. Equal entries are not always repeated. Some structures have more than one record in an assay (separate samples or runs), and their calls can disagree. Calls of active or inactive are those of the source. How the source made its calls: active means hit-call score of the fitted dose curve at least 0.9, where 1 is the maximum; inactive means score below 0.9.

Tests used:
[1] = read-out: Monokine induced gamma interferon (MIG), CXCL9 (gene 4283); assay: BSK_BE3C_MIG: BioMAP Diversity Plus: BE3C Assay for Monokine induced gamma interferon (MIG) Biomarker Activity (AID 2283035); settings: primary human bronchial epithelial cells; actives raise or lower the signal
Method in brief: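 Primary human bronchial epithelial cells treated for 24 h; MIG levels measured by ELISA, fitted bidirectionally versus DMSO. Parallel SRB total-protein staining assessed cytotoxicity.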

[2] = read-out: Transforming growth factor beta 1 (TGFb1), TGFB1 (gene 7040); assay: BSK_BE3C_TGFb1: BioMAP Diversity Plus: BE3C Assay for Transforming growth factor beta 1 (TGFb1) Biomarker Activity (AID 2283036); settings: primary human bronchial epithelial cells; actives raise or lower the signal
Method in brief: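 Primary human lung bronchial epithelial cells; compound exposure 24 h; TGF-b1 by ELISA; bidirectional fit, DMSO baseline. Parallel SRB total-protein staining for cytotoxicity.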

[3] = read-out: Plasminogen activator inhibitor-1 (PAI1), SERPINE1 (gene 5054); assay: BSK_BE3C_PAI1: BioMAP Diversity Plus: BE3C Assay for Plasminogen activator inhibitor-1 (PAI1) Biomarker Activity (AID 2283037); settings: primary human bronchial epithelial cells; actives raise or lower the signal
Method in brief: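 Primary human lung bronchial epithelial cells; chemical dosing; 24 h; PAI-1 measured by ELISA; bidirectional fit referenced to DMSO as negative control.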

[4] = read-out: Urokinase-type plasminogen activator receptor (uPAR), PLAUR (gene 5329); assay: BSK_BE3C_uPAR: BioMAP Diversity Plus: BE3C Assay for Urokinase-type plasminogen activator receptor (uPAR) Biomarker Activity (AID 2283039); settings: primary human bronchial epithelial cells; actives raise or lower the signal
Method in brief: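 Human bronchial epithelial primary cells; chemical exposure 24 h; uPAR by ELISA; bidirectional fit vs DMSO control.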

[5] = read-out: Interleukin-6 (IL6), IL6 (gene 3569); assay: BSK_CASM3C_IL6: BioMAP Diversity Plus: CASM3C Assay for Interleukin-6 (IL6) Biomarker Activity for (AID 2283040); settings: primary human coronary artery smooth muscle cells; actives raise or lower the signal
[6] = read-out: Interleukin-8 (IL8), CXCL8 (gene 3576); assay: BSK_CASM3C_IL8: BioMAP Diversity Plus: CASM3C Assay for Interleukin-8 (IL8) Biomarker Activity (AID 2283042); settings: primary human coronary artery smooth muscle cells; actives raise or lower the signal;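 further: IL-8 protein level quantified by ELISA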
[7] = read-out: Human Leukocyte Antigen - DR isotype (HLADR), HLA-DRA (gene 3122); assay: BSK_CASM3C_HLADR: BioMAP Diversity Plus: CASM3C Assay for Human Leukocyte Antigen - DR isotype (HLADR) Biomarker Activity (AID 2283043); settings: primary human coronary artery smooth muscle cells; actives raise or lower the signal;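 further: cell-surface HLA-DR protein level quantified by ELISA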
[8] = read-out: Macrophage colony-stimulating factor (MCSF), CSF1 (gene 1435); assay: BSK_CASM3C_MCSF: BioMAP Diversity Plus: CASM3C Assay for Macrophage colony-stimulating factor (MCSF) Biomarker Activity (AID 2283044); settings: primary human coronary artery smooth muscle cells; actives raise or lower the signal;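 further: M-CSF protein amount quantified by ELISA after 24 h exposure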
[9] = read-out: Tissue plasminogen activator (tPA), PLAT (gene 5327); assay: BSK_BE3C_tPA: BioMAP Diversity Plus: BE3C Assay for Tissue plasminogen activator (tPA) Biomarker Activity (AID 2283041); settings: primary human bronchial epithelial cells; actives raise or lower the signal
Method in brief: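 Primary human lung bronchial epithelial cultures receive test chemical; after 24 h, tPA is quantified by ELISA, and gain or loss of signal is fitted bidirectionally relative to DMSO baseline.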

Measured: AC50

CCCCCCCCC(=O)NCc1ccc(O)c(OC)c1
active: [3] 20 µM | [7] 32.3 µM
not listed: [9]
inactive: all other assays above

CC(C)(C)CC(C)(C)c1ccc(O)cc1
active: [1] 34.5 µM | [2] 14.7 µM | [3] 30.9 µM | [4] 30 µM | [5] 12 µM | [6] 30.3 µM | [7] 11.2 µM | [8] 11.3 µM

CCOP(=S)(OCC)SCSP(=S)(OCC)OCC
inactive: all assays above

O=C(O)C(F)(F)C(F)(F)C(F)(F)C(F)(F)C(F)(F)C(F)(F)C(F)(F)C(F)(F)C(F)(F)C(F)(F)F
active: [1] 13.8 µM and 5.09 µM and 5.56 µM | [2] 8.28 µM | [3] 12.3 µM and 2.33 µM and 1.73 µM | [4] 26 µM and 5.6 µM and 5.59 µM | [7] 19.1 µM
inactive: [5] | [6] | [7] | [8]

CC(C)CCCCCCOC(=O)c1ccccc1C(=O)OCCCCCCC(C)C
not listed: [9]
inactive: all other assays above

O=C(Nc1ccc2[nH]ccc2c1)c1cc2cc(F)ccc2n1Cc1cccc(F)c1
active: [1] 8.22 µM | [3] 5.51 µM | [4] 6.74 µM | [5] 33.5 µM | [9] 5.75 µM | [6] 23.6 µM | [7] 17.8 µM | [8] 33.7 µM
inactive: [2]

O=Cc1cccc(Oc2ccccc2)c1
not listed: [9]
inactive: all other assays above

C=CC(=O)OCCCCCC(C)C
not listed: [9]
inactive: all other assays above

Cc1ccccc1N
not listed: [9]
inactive: all other assays above

Nc1cccc2ccccc12
not listed: [9]
inactive: all other assays above

CC12CC1(C)C(=O)N(c1cc(Cl)cc(Cl)c1)C2=O (stereo not given)
inactive: all assays above

COc1cc(OC)nc(NC(=O)NS(=O)(=O)c2ncccc2C(=O)N(C)C)n1
not listed: [9]
inactive: all other assays above

COP(=S)(OC)Oc1ccc(S(=O)(=O)N(C)C)cc1
inactive: all assays above

Cn1sc(Cl)cc1=O
active: [5] 20 µM
not listed: [9]
inactive: all other assays above

CCOP(=S)(OCC)SCCS(=O)(=O)CC
inactive: all assays above

COP(=S)(OC)Oc1ccc(Sc2ccc(OP(=S)(OC)OC)cc2)cc1
not listed: [9]
inactive: all other assays above

C[C@@H]1C[C@@H]([C@H](O)CC2CC(=O)NC(=O)C2)C(=O)[C@@H](C)C1
active: [1] 14.4 µM | [2] 2.83 µM | [3] 1.63 µM | [4] 4.03 µM | [5] 1.27 µM | [6] 6.03 µM | [7] 1.84 µM | [8] 4.28 µM

ClCC(Cl)CCl
not listed: [9]
inactive: all other assays above
